Data taken from the supplement of paper PMC10849652.
Targets with a hit are over-represented here; the source holds about 7,900 in all. About 0.6% of all pairs of compound and target were hits.

Assays:
Assay in all cases: log2 fold change, soluble protein after heating vs DMSO (PISA); higher = thermal stabilisation; K562 cells, 10 uM, 30 min; active = over 0.2 and 3.5 SD of the protein, either way, in both replicates (recomputed)
IRAK-1-4 Inhibitor I = compound: C1COCCN1CCN2C3=CC=CC=C3N=C2NC(=O)C4=CC(=CC=C4)[N+](=O)[O-] [IRAK-1-4 Inhibitor I]
How it was run: (§1)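 For each measurement, 10 μM compound was applied for 30 min to K562 cells at 2×10^6 cells/mL. Aliquots were heated for 3 min across 48°C-58°C, pooled, and extracted in PBS with 0.5% NP-40 at 4°C; the supernatant after 21,000xg for 90 min was soluble protein. This was quantified by TMTpro 16plex LC-MS/MS with channel sums equalised, and thermal stability was reported relative to control samples from duplicates, on a log2 fold-change scale.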

ibrutinib = compound: C=CC(=O)N1CCC[C@@H](n2nc(-c3ccc(Oc4ccccc4)cc3)c3c(N)ncnc32)C1 [ibrutinib]
How it was run: as §1

[1] = compound: CC(=O)c1cnc2ccc(-c3cc(Cl)c(O)c(Cl)c3)nc2c1N[C@H]1CC[C@H](CN(C)C)CC1
How it was run: as §1

ralimetinib = compound: CC(C)(C)Cn1c(N)nc2ccc(-c3[nH]c(C(C)(C)C)nc3-c3ccc(F)cc3)nc21 [ralimetinib]
How it was run: as §1

[2] = compound: CC(C)(O)CC(=O)NCCn1ccc2ncnc(Nc3ccc(Oc4cccc(C(F)(F)F)c4)c(Cl)c3)c21
How it was run: as §1

[3] = compound: CC(C)C1=C2N=C(C=C(N2N=C1)NCC3=CC=CC=C3)NCCCCCCN
How it was run: as §1

[4] = compound: CC(C)C[C@@H](C=O)NC(=O)[C@H](CC(C)C)NC(=O)[C@H](CC(C)C)NC(=O)OCc1ccccc1
How it was run: as §1

pinometostat = compound: CC(C)N(C[C@H]1O[C@@H](n2cnc3c(N)ncnc32)[C@H](O)[C@@H]1O)[C@H]1C[C@@H](CCc2nc3cc(C(C)(C)C)ccc3[nH]2)C1 [pinometostat]
How it was run: as §1

[5] = compound: CC1=C(C(CC(=O)N1)C2=CC=C(C=C2)C(F)(F)F)C(=O)NC3=C(C=C4C(=C3)C=NN4)F
How it was run: as §1

[6] = compound: CC1=C(C2=C(C=C1)C(=O)C3=CC=CC=C3N2CCCN)C
How it was run: as §1

Measured: log2 fold change

GGA2 (UniProt Q9UJY4)
Chain of UniProt Q9UJY4 (Q9UJY4 whole entry, looked up): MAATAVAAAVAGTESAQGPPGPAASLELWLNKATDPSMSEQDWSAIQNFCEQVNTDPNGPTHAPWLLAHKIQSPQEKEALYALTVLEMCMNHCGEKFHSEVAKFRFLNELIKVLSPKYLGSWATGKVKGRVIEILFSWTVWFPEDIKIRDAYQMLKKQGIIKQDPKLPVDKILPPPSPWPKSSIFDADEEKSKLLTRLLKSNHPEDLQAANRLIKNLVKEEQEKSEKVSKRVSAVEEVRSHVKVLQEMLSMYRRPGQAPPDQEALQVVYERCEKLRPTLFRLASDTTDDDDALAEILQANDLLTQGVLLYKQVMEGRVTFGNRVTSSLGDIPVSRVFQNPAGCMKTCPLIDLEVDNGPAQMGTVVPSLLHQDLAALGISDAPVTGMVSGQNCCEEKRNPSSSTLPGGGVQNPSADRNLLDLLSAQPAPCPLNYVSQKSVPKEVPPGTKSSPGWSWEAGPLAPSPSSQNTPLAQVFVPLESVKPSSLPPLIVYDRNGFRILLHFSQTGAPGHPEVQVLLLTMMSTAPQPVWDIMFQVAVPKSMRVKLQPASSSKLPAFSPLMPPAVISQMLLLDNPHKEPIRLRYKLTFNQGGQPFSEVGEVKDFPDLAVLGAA
inactive: IRAK-1-4 Inhibitor I 0.007 | ibrutinib -0.05 | [1] -0.006 | ralimetinib -0.153 | [2] -0.048 | [3] -0.169 | [4] 0.068 | pinometostat -0.038 | [5] -0.04 | [6] 0.032

FKBP4 (UniProt Q02790)
inactive: IRAK-1-4 Inhibitor I 0 | ibrutinib -0.005 | [1] -0.006 | ralimetinib -0.016 | [2] -0.036 | [3] -0.094 | [4] 0.002 | pinometostat -0.032 | [5] -0.019 | [6] 0.013

HK2 (UniProt P52789)
Chain of UniProt P52789 (P52789 whole entry, looked up): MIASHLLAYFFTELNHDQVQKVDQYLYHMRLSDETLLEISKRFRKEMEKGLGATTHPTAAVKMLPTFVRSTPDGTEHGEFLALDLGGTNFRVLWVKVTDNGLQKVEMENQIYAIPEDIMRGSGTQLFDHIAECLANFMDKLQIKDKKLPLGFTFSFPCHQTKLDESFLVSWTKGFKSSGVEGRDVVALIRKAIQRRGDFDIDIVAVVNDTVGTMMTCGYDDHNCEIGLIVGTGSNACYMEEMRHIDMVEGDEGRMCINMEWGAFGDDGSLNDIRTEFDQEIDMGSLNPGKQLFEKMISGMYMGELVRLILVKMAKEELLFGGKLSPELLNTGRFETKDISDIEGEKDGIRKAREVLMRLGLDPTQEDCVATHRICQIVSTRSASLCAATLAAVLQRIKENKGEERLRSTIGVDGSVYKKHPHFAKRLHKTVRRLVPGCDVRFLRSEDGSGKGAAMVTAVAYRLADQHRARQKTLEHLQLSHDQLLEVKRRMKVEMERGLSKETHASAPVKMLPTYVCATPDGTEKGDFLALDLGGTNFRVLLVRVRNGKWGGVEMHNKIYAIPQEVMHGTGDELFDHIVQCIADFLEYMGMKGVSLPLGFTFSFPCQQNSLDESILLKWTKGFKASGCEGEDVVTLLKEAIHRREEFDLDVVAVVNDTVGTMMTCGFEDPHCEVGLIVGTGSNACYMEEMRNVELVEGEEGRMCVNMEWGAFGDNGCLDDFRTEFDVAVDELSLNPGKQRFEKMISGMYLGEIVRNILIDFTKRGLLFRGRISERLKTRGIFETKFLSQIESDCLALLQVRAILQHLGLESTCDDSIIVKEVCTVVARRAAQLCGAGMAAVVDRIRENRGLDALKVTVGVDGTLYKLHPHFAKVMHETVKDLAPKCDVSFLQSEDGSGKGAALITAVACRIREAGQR
inactive: IRAK-1-4 Inhibitor I -0.007 | ibrutinib -0.01 | [1] -0.096 | ralimetinib -0.037 | [2] -0.046 | [3] 0.096 | [4] -0.022 | pinometostat -0.001 | [5] 0.063 | [6] 0.034

GUK1 isoform 2 (UniProt Q16774)
Chain of UniProt Q16774 (Q16774 whole entry, looked up): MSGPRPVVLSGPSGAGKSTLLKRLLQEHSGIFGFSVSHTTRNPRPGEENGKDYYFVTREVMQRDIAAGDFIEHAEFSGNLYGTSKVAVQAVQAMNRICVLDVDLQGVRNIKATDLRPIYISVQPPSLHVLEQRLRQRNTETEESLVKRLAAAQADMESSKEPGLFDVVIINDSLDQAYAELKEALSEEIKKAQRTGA
inactive: IRAK-1-4 Inhibitor I -0.076 | ibrutinib -0.033 | [1] -0.162 | ralimetinib 0.038 | [2] -0.234 | [3] -0.033 | [4] 0.167 | pinometostat -0.037 | [5] -0.074 | [6] 0.092

HIP1 (UniProt O00291)
inactive: IRAK-1-4 Inhibitor I -0.002 | ibrutinib 0.083 | [1] -0.07 | ralimetinib -0.003 | [2] -0.035 | [3] -0.056 | [4] 0.079 | pinometostat 0.045 | [5] 0.074 | [6] 0.038

FUBP3 (UniProt Q96I24)
active: [6] 0.387
inactive: IRAK-1-4 Inhibitor I -0.002 | ibrutinib -0.002 | [1] -0.054 | ralimetinib 0.023 | [2] -0.083 | [3] 0.15 | [4] 0.036 | pinometostat -0.017 | [5] -0.022

HSD17B12 (UniProt Q53GQ0)
inactive: IRAK-1-4 Inhibitor I -0.01 | ibrutinib 0.038 | [1] -0.127 | ralimetinib -0.037 | [3] 0.22 | [4] -0.062 | pinometostat -0.064 | [5] 0.015 | [6] 0.031
active: [2] 0.289

GSTP1 (UniProt P09211)
inactive: IRAK-1-4 Inhibitor I 0.12 | ibrutinib -0.038 | [1] -0.074 | ralimetinib -0.021 | [2] -0.015 | [3] 0.016 | [4] -0.023 | pinometostat -0.026 | [5] -0.004 | [6] 0.03

IDI1 isoform 2 (UniProt Q13907)
Chain of UniProt Q13907 (Q13907 whole entry, looked up): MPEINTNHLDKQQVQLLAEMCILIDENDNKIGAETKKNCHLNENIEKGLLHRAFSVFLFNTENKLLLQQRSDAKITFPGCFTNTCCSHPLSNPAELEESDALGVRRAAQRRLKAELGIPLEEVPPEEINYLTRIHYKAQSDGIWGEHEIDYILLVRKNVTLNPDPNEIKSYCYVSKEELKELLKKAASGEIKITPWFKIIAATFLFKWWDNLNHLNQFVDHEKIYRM
inactive: IRAK-1-4 Inhibitor I 0.052 | ibrutinib 0.034 | [1] -0.01 | ralimetinib -0.04 | [2] 0.1 | [3] 0.077 | [4] -0.002 | pinometostat -0.012 | [5] 0.04 | [6] -0.099

GTPBP6 (UniProt O43824)
inactive: IRAK-1-4 Inhibitor I -0.043 | ibrutinib -0.081 | [1] 0.028 | ralimetinib 0.039 | [2] 0.111 | [3] 0.204 | [4] 0.024 | pinometostat 0.062 | [5] 0.112 | [6] 0.013

HMG20A (UniProt Q9NP66)
inactive: IRAK-1-4 Inhibitor I -0.05 | ibrutinib 0.043 | [1] -0.015 | ralimetinib 0.275 | [2] 0.062 | [3] 0.043 | [4] -0.405 | pinometostat 0.026 | [5] -0.008 | [6] 0.007

GNAS (UniProt Q5JWF2)
inactive: IRAK-1-4 Inhibitor I -0.04 | ibrutinib 0.001 | [1] -0.059 | ralimetinib 0.009 | [2] 0.022 | [3] 0.041 | [4] -0.009 | pinometostat 0 | [5] -0.059 | [6] 0.073

GALNT1 (UniProt Q10472)
Chain of UniProt Q10472 (Q10472 whole entry, looked up): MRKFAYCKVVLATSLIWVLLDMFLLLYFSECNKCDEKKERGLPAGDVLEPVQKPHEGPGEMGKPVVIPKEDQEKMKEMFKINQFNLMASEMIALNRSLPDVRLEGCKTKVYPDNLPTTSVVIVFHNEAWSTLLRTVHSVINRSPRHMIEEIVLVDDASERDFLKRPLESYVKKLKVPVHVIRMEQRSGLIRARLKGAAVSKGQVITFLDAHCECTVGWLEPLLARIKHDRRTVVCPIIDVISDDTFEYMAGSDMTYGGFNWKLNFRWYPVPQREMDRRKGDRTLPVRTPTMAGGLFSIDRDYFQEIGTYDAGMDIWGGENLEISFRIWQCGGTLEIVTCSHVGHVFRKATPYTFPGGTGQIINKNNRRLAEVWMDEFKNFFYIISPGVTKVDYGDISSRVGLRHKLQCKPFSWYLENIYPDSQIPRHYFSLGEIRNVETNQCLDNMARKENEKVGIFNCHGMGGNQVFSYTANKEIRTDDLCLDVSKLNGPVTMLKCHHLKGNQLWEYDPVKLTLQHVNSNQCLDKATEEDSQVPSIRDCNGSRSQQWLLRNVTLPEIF
inactive: IRAK-1-4 Inhibitor I -0.106 | ibrutinib 0.023 | [1] -0.002 | ralimetinib 0.101 | [2] 0.018 | [3] 0.048 | [4] -0.141 | pinometostat -0.025 | [5] -0.001 | [6] 0.021

FMC1 (UniProt Q96HJ9)
Chain of UniProt Q96HJ9 (Q96HJ9 whole entry, looked up): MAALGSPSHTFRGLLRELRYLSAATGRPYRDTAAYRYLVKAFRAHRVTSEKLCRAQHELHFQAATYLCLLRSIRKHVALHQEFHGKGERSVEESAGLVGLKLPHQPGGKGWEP
inactive: IRAK-1-4 Inhibitor I -0.06 | ibrutinib 0.008 | [1] 0.066 | ralimetinib -0.098 | [2] -0.006 | [3] 0.01 | [4] 0.125 | pinometostat 0.047 | [5] -0.041 | [6] 0.02

FANCI (UniProt Q9NVI1)
inactive: IRAK-1-4 Inhibitor I -0.043 | ibrutinib -0.082 | [1] -0.148 | ralimetinib -0.008 | [2] -0.146 | [4] -0.136 | pinometostat 0.006 | [5] -0.038 | [6] -0.098
active: [3] -0.377

GNG5 (UniProt P63218)
Chain of UniProt P63218 (P63218 whole entry, looked up): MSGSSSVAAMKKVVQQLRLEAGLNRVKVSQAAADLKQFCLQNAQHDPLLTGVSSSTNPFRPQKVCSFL
inactive: IRAK-1-4 Inhibitor I -0.022 | ibrutinib 0.039 | [1] 0.047 | ralimetinib 0.072 | [2] -0.084 | [3] 0.109 | [4] -0.065 | pinometostat -0.072 | [5] -0.071 | [6] 0.002

GSTM4 (UniProt Q03013)
Chain of UniProt Q03013 (Q03013 whole entry, looked up): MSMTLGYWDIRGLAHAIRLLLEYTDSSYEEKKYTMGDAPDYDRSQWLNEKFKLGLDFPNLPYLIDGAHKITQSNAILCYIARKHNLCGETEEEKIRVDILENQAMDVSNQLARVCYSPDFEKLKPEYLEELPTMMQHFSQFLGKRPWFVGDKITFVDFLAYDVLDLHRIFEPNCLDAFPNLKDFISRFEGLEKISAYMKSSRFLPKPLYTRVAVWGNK
inactive: IRAK-1-4 Inhibitor I 0.091 | ibrutinib -0.028 | [1] -0.083 | ralimetinib -0.035 | [2] -0.103 | [3] 0.029 | [4] -0.008 | pinometostat -0.05 | [5] -0.036 | [6] 0.115

HMGN2 (UniProt P05204)
active: [6] 0.401
inactive: IRAK-1-4 Inhibitor I -0.034 | ibrutinib -0.009 | [1] 0.121 | ralimetinib -0.024 | [2] 0.29 | [3] 0.128 | [4] 0.093 | pinometostat -0.074 | [5] 0.108

ICMT (UniProt O60725)
Chain of UniProt O60725 (O60725 whole entry, looked up): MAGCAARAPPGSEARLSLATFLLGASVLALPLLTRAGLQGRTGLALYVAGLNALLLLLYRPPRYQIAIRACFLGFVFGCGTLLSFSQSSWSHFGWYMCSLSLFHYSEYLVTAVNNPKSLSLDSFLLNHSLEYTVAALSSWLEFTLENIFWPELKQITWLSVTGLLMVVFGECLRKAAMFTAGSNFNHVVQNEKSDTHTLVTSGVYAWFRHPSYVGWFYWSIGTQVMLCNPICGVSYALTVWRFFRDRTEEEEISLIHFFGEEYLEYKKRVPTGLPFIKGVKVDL
active: [3] -0.472
inactive: IRAK-1-4 Inhibitor I 0.039 | ibrutinib 0.182 | [1] 0.248 | ralimetinib 0.163 | [2] -0.032 | [4] -0.051 | pinometostat -0.02 | [5] -0.171 | [6] 0.147

FBXO7 (UniProt Q9Y3I1)
inactive: IRAK-1-4 Inhibitor I -0.008 | ibrutinib 0.036 | [1] -0.024 | ralimetinib -0.005 | [2] -0.068 | [3] 0.001 | [4] -0.013 | pinometostat 0.042 | [5] -0.021 | [6] 0.044

H2AFX (UniProt P16104)
active: [6] 1.02
inactive: IRAK-1-4 Inhibitor I -0.049 | ibrutinib 0.077 | [1] 0.044 | ralimetinib 0.193 | [2] 0.036 | [3] -0.008 | [4] 0.308 | pinometostat 0.368 | [5] -0.019

GAPVD1 isoform 6 (UniProt Q14C86)
inactive: IRAK-1-4 Inhibitor I -0.044 | ibrutinib -0.087 | [1] 0.005 | ralimetinib 0.056 | [2] -0.111 | [4] 0.037 | pinometostat 0.094 | [5] 0.003 | [6] -0.003
active: [3] -0.278

FDPS (UniProt P14324)
inactive: IRAK-1-4 Inhibitor I -0.127 | ibrutinib -0.066 | [1] -0.096 | ralimetinib 0.048 | [2] -0.319 | [4] -0.028 | pinometostat 0.048 | [5] 0.007 | [6] 0.083
active: [3] -0.63

GLCCI1 (UniProt Q86VQ1)
inactive: IRAK-1-4 Inhibitor I 0.062 | ibrutinib 0.013 | [1] -0.131 | ralimetinib 0.001 | [2] -0.012 | [3] 0.075 | [4] 0.017 | pinometostat -0.03 | [5] 0.098 | [6] -0.013

FHOD1 (UniProt Q9Y613)
Chain of UniProt Q9Y613 (Q9Y613 whole entry, looked up): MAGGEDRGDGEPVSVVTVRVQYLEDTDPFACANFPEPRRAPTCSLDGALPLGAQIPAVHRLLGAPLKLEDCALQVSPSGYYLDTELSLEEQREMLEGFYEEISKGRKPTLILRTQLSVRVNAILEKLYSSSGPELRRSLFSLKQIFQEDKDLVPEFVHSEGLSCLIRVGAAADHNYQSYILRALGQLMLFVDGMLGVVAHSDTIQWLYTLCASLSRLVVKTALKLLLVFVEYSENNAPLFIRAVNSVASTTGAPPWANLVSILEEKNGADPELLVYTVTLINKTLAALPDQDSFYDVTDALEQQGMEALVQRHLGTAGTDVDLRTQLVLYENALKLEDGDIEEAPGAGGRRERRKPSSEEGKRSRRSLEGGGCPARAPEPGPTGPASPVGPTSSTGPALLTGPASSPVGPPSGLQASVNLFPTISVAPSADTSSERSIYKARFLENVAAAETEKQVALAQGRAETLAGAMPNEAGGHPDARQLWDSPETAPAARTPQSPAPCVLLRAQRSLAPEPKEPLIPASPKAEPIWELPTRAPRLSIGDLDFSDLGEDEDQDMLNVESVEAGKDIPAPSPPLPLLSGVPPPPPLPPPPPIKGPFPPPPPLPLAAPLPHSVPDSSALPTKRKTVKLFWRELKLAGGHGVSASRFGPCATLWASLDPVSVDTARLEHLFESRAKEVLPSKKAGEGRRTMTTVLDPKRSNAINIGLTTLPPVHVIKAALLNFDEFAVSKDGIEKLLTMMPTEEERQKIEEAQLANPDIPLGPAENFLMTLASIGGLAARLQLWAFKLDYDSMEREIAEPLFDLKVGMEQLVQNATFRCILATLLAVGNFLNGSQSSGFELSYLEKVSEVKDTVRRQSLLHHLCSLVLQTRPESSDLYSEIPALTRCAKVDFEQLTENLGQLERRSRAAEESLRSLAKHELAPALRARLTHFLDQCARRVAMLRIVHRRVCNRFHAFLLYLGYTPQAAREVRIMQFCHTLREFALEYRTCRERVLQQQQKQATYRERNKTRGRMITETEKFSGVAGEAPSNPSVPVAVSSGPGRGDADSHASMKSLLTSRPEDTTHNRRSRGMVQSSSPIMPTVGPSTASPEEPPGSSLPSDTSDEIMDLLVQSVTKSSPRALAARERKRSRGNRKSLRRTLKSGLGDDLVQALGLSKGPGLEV
inactive: IRAK-1-4 Inhibitor I -0.053 | ibrutinib 0.011 | [1] 0.042 | ralimetinib 0.193 | [2] 0.035 | [3] -0.197 | [4] 0.148 | pinometostat 0.458 | [5] 0.07

HS1BP3 (UniProt Q53T59)
Chain of UniProt Q53T59 (Q53T59 whole entry, looked up): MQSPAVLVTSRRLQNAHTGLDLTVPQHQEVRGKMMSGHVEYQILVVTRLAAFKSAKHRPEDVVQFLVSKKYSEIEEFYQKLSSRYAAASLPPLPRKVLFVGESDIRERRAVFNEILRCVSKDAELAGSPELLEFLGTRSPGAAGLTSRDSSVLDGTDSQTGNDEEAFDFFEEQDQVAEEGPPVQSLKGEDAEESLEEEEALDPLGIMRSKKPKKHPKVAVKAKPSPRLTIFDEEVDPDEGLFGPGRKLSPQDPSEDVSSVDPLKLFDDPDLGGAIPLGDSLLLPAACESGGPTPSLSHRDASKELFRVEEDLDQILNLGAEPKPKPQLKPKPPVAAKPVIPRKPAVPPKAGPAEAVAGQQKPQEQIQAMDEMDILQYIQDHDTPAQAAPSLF
inactive: IRAK-1-4 Inhibitor I 0.004 | ibrutinib -0.029 | [1] -0.117 | ralimetinib 0.038 | [2] -0.059 | [3] -0.038 | [4] 0.086 | pinometostat -0.002 | [5] 0.004

FDXR isoform 7 (UniProt P22570)
active: [2] -0.27
inactive: IRAK-1-4 Inhibitor I 0.031 | ibrutinib 0.046 | [1] -0.086 | ralimetinib -0.015 | [3] -0.091 | [4] 0.015 | pinometostat -0.024 | [5] -0.033 | [6] 0.125

GCSH (UniProt P23434)
Chain of UniProt P23434 (P23434 whole entry, looked up): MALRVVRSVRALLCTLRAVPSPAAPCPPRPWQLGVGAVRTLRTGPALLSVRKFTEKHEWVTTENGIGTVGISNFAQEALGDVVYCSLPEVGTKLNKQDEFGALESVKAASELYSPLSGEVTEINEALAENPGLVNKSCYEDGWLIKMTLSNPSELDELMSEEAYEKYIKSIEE
inactive: IRAK-1-4 Inhibitor I 0.027 | ibrutinib -0.002 | [1] 0.011 | ralimetinib -0.026 | [2] -0.031 | [3] -0.025 | [4] -0.049 | pinometostat -0.021 | [5] 0.029 | [6] 0.03

HBZ (UniProt P02008)
inactive: IRAK-1-4 Inhibitor I 0.025 | ibrutinib -0.001 | [1] -0.005 | ralimetinib -0.052 | [2] -0.042 | [3] 0.102 | [4] -0.019 | pinometostat -0.017 | [5] 0.004 | [6] 0.088

GHDC (UniProt Q8N2G8)
active: [3] -0.277
inactive: IRAK-1-4 Inhibitor I 0.014 | ibrutinib 0.015 | [1] -0.036 | ralimetinib 0.007 | [2] 0.037 | [4] 0.018 | pinometostat -0.015 | [5] 0.025 | [6] -0.011
